Assay outcomes (PubChem)
Vc quorum ag-1 = inducers of Vibrio cholerae quorum light production without autoinducers | activation, % at 18.7 µM | 350,000 tested, 0.16% active | V. cholerae BH1578 lux reporter, luminescence, 6 h; in the data active means activation mostly above about 9.7%, no sharp cut-off; inconclusive means no clear call, values can overlap the other calls; inactive means mostly below about 3.7%
Anthrax LF inh2 = anthrax lethal factor protease inhibition. P15917. multiplex microsphere protease cleavage assay, LF. inhibition, % at 10 µM. 360,000 tested, 0.12% active; further: plate controls were buffer without enzyme for full effect and enzyme alone for no effect
Target sequence (P15917 whole entry, looked up): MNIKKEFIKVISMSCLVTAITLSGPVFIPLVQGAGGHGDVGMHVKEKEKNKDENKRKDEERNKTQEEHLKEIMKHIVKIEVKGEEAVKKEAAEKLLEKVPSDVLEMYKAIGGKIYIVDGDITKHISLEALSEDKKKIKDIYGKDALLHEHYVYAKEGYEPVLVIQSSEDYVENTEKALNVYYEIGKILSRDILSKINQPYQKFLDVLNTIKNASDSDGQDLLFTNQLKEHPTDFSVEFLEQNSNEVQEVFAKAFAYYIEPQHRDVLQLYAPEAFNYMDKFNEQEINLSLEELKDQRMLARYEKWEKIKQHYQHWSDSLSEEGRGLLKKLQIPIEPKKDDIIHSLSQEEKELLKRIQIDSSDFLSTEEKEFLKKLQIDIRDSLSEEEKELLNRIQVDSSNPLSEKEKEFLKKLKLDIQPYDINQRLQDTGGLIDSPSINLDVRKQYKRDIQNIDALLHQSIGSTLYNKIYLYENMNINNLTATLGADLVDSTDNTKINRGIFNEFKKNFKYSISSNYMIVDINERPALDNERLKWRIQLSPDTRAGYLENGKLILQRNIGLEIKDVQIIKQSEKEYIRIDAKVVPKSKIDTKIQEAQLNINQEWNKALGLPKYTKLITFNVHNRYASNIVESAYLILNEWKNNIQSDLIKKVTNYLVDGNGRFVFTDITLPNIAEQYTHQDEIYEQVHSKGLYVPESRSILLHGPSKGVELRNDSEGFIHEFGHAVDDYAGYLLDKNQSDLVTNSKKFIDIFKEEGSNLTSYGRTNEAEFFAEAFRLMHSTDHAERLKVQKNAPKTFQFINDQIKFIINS
Autofluor counter = compound fluorescence in toxin protease inhibitor counterscreen; AID 624483; fluorescence intensity (concentration not given with the values); 360,000 tested, 3.1% active; compound autofluorescence counterscreen, microsphere flow cytometry; hits give high values; in the data active means fluorescence intensity above about 16000; inconclusive means no clear call, values can overlap the other calls
BoNT-A LC inh2 = blocks Botulinum neurotoxin A light chain protease. AID 588499. multiplex microsphere protease substrate cleavage, flow cytometry. 360,000 tested, 0.17% active. inhibition, % at 10 µM; further: plate controls were buffer without enzyme for full effect and enzyme alone for no effect
BoNT-F LC inh = blocks Botulinum neurotoxin F light chain protease. Multiplex microsphere protease cleavage assay, flow cytometry. inhibition, % at 10 µM. 360,000 tested, 0.22% active. AID 588497; in the data active means inhibition above about 35%, passing the limit was not always enough; inconclusive means no clear call, values can overlap the other calls; further: plate controls were buffer without enzyme for full effect and enzyme alone for no effect
Vc quorum ag-2 = inducers of V. cholerae quorum light production without autoinducers | activation, % at 50 µM | shares compounds with Vc quorum ag-1 | 620 tested, under 10 active | V. cholerae BH1578 lux reporter, luminescence, 6 h; call rule not given here
HeLa tox = cytotoxicity in HeLa cells at 24 hours; AID 624140; HeLa viability, CellTiter-Glo ATP luminescence; activity change, negative = cytotoxicity, % at 35 µM; shares compounds with Vc quorum ag-1; 25 tested, under 10 active;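 active means signal drop with fitted half-maximal concentration at or below twice the highest valid dose; inconclusive means flat curve with 30 to 70% loss, or poor fit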
An asterisk follows results filed as active; i = inactive; ? = inconclusive; . = not tested or not shown. Hits are enriched below; roughly 3.5% of the tested compounds scored in any of these assays. Unless noted, no stated cut-off is given here; in the data, active means inhibition above about 30%; inconclusive means no clear call, values can overlap the other calls; inactive means below that.

SMILES | Vc quorum ag-1 | Anthrax LF inh2 | Autofluor counter | BoNT-A LC inh2 | BoNT-F LC inh | Vc quorum ag-2 | others
CCN(CC1COc2ccccc2O1)C(=S)Nc1ccccc1 (stereo not drawn) | 12.5 | -0.3 | 7641 | 1.0 | 4.2 | 1.4
O=C(NCc1ccccc1)c1cccn(Cc2cccc(Cl)c2)c1=O | -0.6 | -6.7 | 3907 | 3.5 | 10.7 | .
Cn1c(=O)c2c(nc(Cc3ccc(N)cc3)n2C)n(C)c1=O | -0.4 | 5.8 | 2910 | -0.4 | 5.3 | .
CCc1ccc(C(=O)Nc2nnnn2CC)cc1 | . | . | . | . | . | . | HeLa tox=-5.1
Cc1cc(Cl)c2oc(C(=O)N(C)Cc3ccon3)c(C)c2c1 | i | 0.6 | 5777 | 0.2 | 4.3 | .
O=C(NCC1CCCO1)C1CCN(C(=O)c2ccc(Cl)cc2)CC1 (stereo not drawn) | 16.7* | -11.4 | 9001 | 0.9 | -0.8 | 0.2
CC1(C)CC(NC(=O)C(Cl)(Cl)Cl)CC(C)(C)N1 | -0.4 | -1.4 | 2061 | -0.7 | -2.9 | .
Cc1cc(NCCCn2ccnc2)n2ncc(-c3ccc(Cl)cc3)c2n1 | -1.4 | -7.8 | 22244* | ? | -1.6 | .
C=CCN=C(NC#N)SCc1ccccc1 | -1.3 | 0.4 | 2407 | -0.2 | -3.9 | .
CCOc1ccccc1NC(=O)CC1Nc2ccccc2NC1=O (stereo not drawn) | -1.0 | -0.5 | 3639 | 0.4 | 6.6 | .
CCCOc1ccc(-c2nc(C#N)c(N3CCN(CC)CC3)o2)cc1 | 12.5 | -5.6 | 2702 | -0.1 | 5.7 | 14.4
COc1ccc(-c2n[nH]c(=S)n2Cc2ccco2)cc1 | -0.7 | -2.3 | 21139* | -3.4 | -4.6 | .
COc1ccc(-c2nc(N)ncc2Oc2ccccc2Br)c(O)c1 | 35.7* | -0.3 | 5110 | -0.5 | -26.4 | 0.0
COc1cccc(-c2nnc(SCc3cccnc3)o2)c1 | -5.9 | -2.5 | 17724* | -2.7 | -6.6 | .
O=C(NCc1cn(-c2ccccc2)nc1-c1ccc(F)cc1)c1cccc([N+](=O)[O-])c1 | -0.5 | -2.3 | 2031 | -0.4 | -9.4 | .
CCCn1nnnc1NCc1ccc(N(C)C)cc1 | . | -14.4 | 4260 | -0.5 | -16.2 | i
CC1CCCCN1C(=O)C1COc2ccccc2O1 (stereo not drawn) | -0.2 | 6.1 | 3092 | 4.9 | 10.2 | .
CCCN1CCN(C(=O)CCCNC(=O)Cn2cnc3sc(C)c(C)c3c2=O)CC1 | 14.3 | -0.1 | 3032 | 0.5 | 1.4 | 4.6
Cn1c(O)c(C=NC2CCCCC2)c(=O)[nH]c1=S | -0.2 | -1.0 | 2272 | -0.4 | 0.2 | .
C=CCn1c(SCC(=O)NCc2ccco2)nc2ccccc2c1=O | i | -5.7 | 3795 | -0.9 | -5.3 | .
Cc1cc(C)c(C#N)c(N2CCN(Cc3ccc4c(c3)OCO4)CC2)n1 | i | -3.5 | 2740 | 0.0 | ? | .
O=C(c1ccc(NS(=O)(=O)c2cccc(C(F)(F)F)c2)cc1)N1CCCC1 | -1.4 | 2.1 | 5405 | 3.0 | 1.3 | .
CC(C)OC(=O)c1ccc(NC(=O)c2cncc(Br)c2)cc1 | 5.6 | -2.0 | 2362 | -0.6 | -3.5 | .
O=C(CNC(=S)N(Cc1ccccc1F)C1CCCCC1)NCC1CCCO1 (stereo not drawn) | -2.8 | -2.1 | 3900 | -1.0 | -0.9 | .
CC(C)(C)C(=O)CN1C(=O)C2(OCCO2)c2ccccc21 | i | 4.5 | 3659 | 1.2 | 10.5 | .
SMILES | Vc quorum ag-1 | Anthrax LF inh2 | Autofluor counter | BoNT-A LC inh2 | BoNT-F LC inh | Vc quorum ag-2 | others
Cc1ccc(CC(=O)NCCc2ccc(S(N)(=O)=O)cc2)cc1 | 7.7 | 7.0 | 3648 | -0.1 | 19.0 | .
COc1ccc(S(=O)(=O)Nc2cccc(S(=O)(=O)N3CCCC3)c2)cc1OC | 14.3 | 0.9 | 4299 | 6.2 | 9.4 | -100.0
O=S(=O)(Nc1ccc(-c2ccc3nncn3n2)cc1)c1ccc(Cl)s1 | 160.2* | 3.3 | 5173 | 1.9 | -6.3 | -0.1
CCNC(=S)N(Cc1ccc2c(c1)OCO2)C1CC(=O)N(c2ccc(OC)cc2)C1=O (stereo not drawn) | 50.0* | -1.5 | 2828 | -1.1 | -8.0 | .
CC(C)c1ccc(NC(=O)COC(=O)c2nn(C)c(=O)c3ccccc23)cc1 | -0.6 | -2.6 | 5913 | -0.9 | -3.3 | .
Cc1ccccc1Cn1c(=O)n(CCCC(=O)NCc2ccco2)c(=O)c2sccc21 | i | -1.3 | 3128 | -0.2 | 1.9 | .
CCCn1nc(NC(=O)CC(C)C)c2cc3ccccc3nc21 | i | -0.1 | 22379* | 1.4 | 3.1 | .
CCOC(=O)C1CCCN(C(=O)Cc2c(F)cccc2Cl)C1 (stereo not drawn) | -0.4 | 1.1 | 12928 | -1.0 | -0.2 | .
COc1ccc(CCN(C)C(=O)c2cc(S(=O)(=O)N3CCCCCC3)ccc2OC)cc1OC | 19.3 | -2.6 | 5329 | 0.4 | -4.0 | -0.1
CC(C)(C)C(=O)COC(=O)CCc1nc2ccccc2[nH]c1=O | i | 2.4 | 3642 | -0.3 | -7.8 | .
COc1ccc(C(=O)N2CCN(c3nnnn3-c3ccccc3)CC2)cc1OC | -5.8 | -1.4 | 23177* | -0.3 | -0.8 | .
CC(=O)Nc1ccc(NC(=O)C2CCCN2/C=C/C(=O)C(F)(F)F)cc1 (stereo not drawn) | -0.5 | -0.1 | 4248 | 0.0 | -3.1 | .
Cc1ccc2nc(NC(=O)CSCC(=O)Nc3cc(C)on3)sc2c1 | 0.3 | . | . | . | . | .
O=C(NCC1CCCO1)C1CCCN(S(=O)(=O)c2cc(Cl)ccc2Cl)C1 (stereo not drawn) | i | -2.6 | 6632 | -1.5 | 2.7 | .
COc1ccc(CCN2C(=O)CCC2(C)c2nnnn2-c2ccc3c(c2)OCCO3)cc1OC (stereo not drawn) | . | 6.6 | 5880 | -0.2 | 4.5 | .
CCOC(=O)C1CCCN(C(=O)c2cc(S(=O)(=O)N3CCCCC3)ccc2C)C1 (stereo not drawn) | 0.6 | 0.6 | 4294 | 1.0 | 4.7 | .
CCOc1ccc(C2=Nc3ccc(Br)cc3C(c3ccc(N4CCOCC4)cc3)=NN2)cc1 | 3.4 | -1.4 | 2161 | -0.2 | -5.7 | .
CCCc1cc(Nc2ccccc2OCC)n2ncnc2n1 | 3.2 | -0.4 | 2413 | 0.8 | 0.7 | 1.2
COc1ccc(-c2cn[nH]c2N)c(OC)c1 | -0.2 | -16.7 | 17696* | 7.1 | 3.8 | .
CCc1ccc(NS(=O)(=O)c2cccs2)cc1 | 21.4* | 0.7 | 9330 | 0.2 | -1.1 | 0.8
Cc1onc(-c2ccccc2)c1C(=O)n1cccn1 | 22.0* | -4.5 | 3908 | 0.3 | -6.6 | 0.2
Cc1cccc(Cn2cnc3c(nnn3Cc3ccccc3F)c2=O)c1 | i | -2.6 | 22956* | 2.9 | 1.3 | .
COc1ccc(S(=O)(=O)N2CCCCC2)cc1NC(=O)c1ccc(OC)c(OC)c1 | 14.3 | -2.4 | 5311 | -0.3 | -10.2 | 0.2
CC(C)c1ccc(C2CC(=O)N3CN(Cc4ccco4)CSC3=C2C#N)cc1 (stereo not drawn) | -0.7 | ? | ? | ? | ? | .
CC(=O)c1ccc(N2C(=O)[C@@H]3C(CCC(N)=O)NC4(C(=O)Nc5c4ccc(Cl)c5C)[C@@H]3C2=O)cc1 (stereo partly drawn) | i | -0.1 | 4516 | 0.1 | -6.7 | .
CCn1cc(C(=O)N2CC(C)CC(C)C2)c(=O)c2cc(S(=O)(=O)N3CCOCC3)ccc21 (stereo not drawn) | i | 0.8 | 24578* | -2.4 | -4.2 | .
CC(=O)Nc1nonc1NC(C)=O | 25.8* | 8.0 | 9763 | -1.0 | -2.8 | 0.6
